The results in this text go back to PubChem BioAssay (NCI).

Common to all, as to assay: NCI-60 one-dose screen, 48 h (100 = growth as untreated, 0 = no growth, -100 = all killed)
One experiment has as its system T-47D breast. Conditions: 10 µM unless noted.
For the next experiment, the system named is BT-549 breast. Conditions: 10 µM unless noted.
Another experiment relates to MDA-MB-435 melanoma. Conditions: 10 µM unless noted.
A further experiment relates to SW-620 colon. Particulars: 10 µM unless noted.
The next experiment deals with MCF7 breast.
A further experiment concerns HCT-116 colon. Particulars: 10 µM unless noted.
The subject of the next experiment is HCC-2998 colon. Particulars: 10 µM unless noted.
The subject of a further experiment is KM12 colon. Conditions: 10 µM unless noted.

The structures appear in SMILES notation. Where “and” joins values, the source holds several entries; their conditions need not be identical. Identical values can stand only once. About 83,000 compounds went through this panel and 20% of them were active in at least one assay; those are over-represented in the sample as a whole.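 Percent growth is the endpoint: 0 to 100 indicates growth inhibition (40 means 60% inhibition), 0 means no net growth, and negative values indicate cell death.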 Unmarked numbers belong to inactive results. Calls of active or inactive are those of the source. How the source made its calls: active means growth percent below 10; inactive means the rest.

Consider `CC[n+]1ccc(Nc2ccc(NC(=O)c3ccc(Nc4cc[n+](CC)c5ccc([N+](=O)[O-])cc45)cc3)cc2)cc1`, for which the growth in the experiment with T-47D breast is 46.3%; in the experiment with BT-549 breast it was 92.6%; with MDA-MB-435 melanoma it was 74.4%; in the experiment with SW-620 colon, 92.8%; with MCF7 breast (10 µM unless noted) it was 36.7%; with HCT-116 colon, 65.4%. Moreover, the growth with HCC-2998 colon was 104%; with KM12 colon, 65.5%.
As to `CC(C)=CCCC(C)C1=C(O)C(=O)C(C)=CC1=O` (centres undefined), the growth was -66.9% (active) in the experiment with T-47D breast; 24.7% in the experiment on BT-549 breast; 102% in the experiment on MDA-MB-435 melanoma; -49.5% (active) in the experiment with SW-620 colon; 66.9% in the experiment with MCF7 breast (10 µM); -52.3% (active) and -33.3% (active) in the experiment on MCF7 breast (100 µM). For the same molecule, the growth in the experiment on HCT-116 colon is -85.2% (active); in the experiment with HCC-2998 colon, 100%; in the experiment on KM12 colon, 86.8%.
Turning to `CC(C)c1ccc(C(=O)OC2CCCC2)cc1`, the growth was 91.2% in the experiment on T-47D breast; 97.5% in the experiment on BT-549 breast; 101% with MDA-MB-435 melanoma; 99.7% in the experiment with SW-620 colon; 95.7% with MCF7 breast (10 µM unless noted); 92.3% in the experiment on HCT-116 colon. The growth was 99% with HCC-2998 colon and 99.9% in the experiment with KM12 colon.
`CCCCCC/C=C1\CCC(CN2CCCC2)C1=O` (centres undefined): the growth in the experiment on T-47D breast is 77.7%; in the experiment with BT-549 breast it was 104%; in the experiment on MDA-MB-435 melanoma, 109%; in the experiment on SW-620 colon, 97.9%; in the experiment with MCF7 breast (10 µM unless noted), 7.97% (active); with HCT-116 colon, 84.5%. The growth in the experiment on HCC-2998 colon is 107%; with KM12 colon it was 75.4%.
On to `O=C(Nc1ccc(Cl)c(Cl)c1)OCc1ccco1`, for which the growth in the experiment on T-47D breast is 38.4%; in the experiment with BT-549 breast it was 31.6%; in the experiment with MDA-MB-435 melanoma it was 0.451% (active); in the experiment on SW-620 colon, 40.4%; in the experiment on MCF7 breast (10 µM unless noted) it was 14.8%; in the experiment with HCT-116 colon, 26.6%. For the same molecule, the growth was 56.4% in the experiment with HCC-2998 colon and 8.03% (active) in the experiment with KM12 colon.
As to `CC1=CC(=O)C=CC1(C)C(Cl)(Cl)Cl` (centres undefined), the growth with T-47D breast is 89.8%; with BT-549 breast, 103%; in the experiment with MDA-MB-435 melanoma it was 105%; in the experiment on SW-620 colon it was 96.7%; in the experiment with MCF7 breast (10 µM unless noted), 92.6%; in the experiment on HCT-116 colon it was 89.9%. The growth is 98.6% with HCC-2998 colon and 108% with KM12 colon.
In the case of `CN1CCC(CN2c3ccccc3Sc3ccccc32)C1` (centres undefined), the growth was 93.6% with T-47D breast; 89.4% in the experiment on BT-549 breast; 88.5% in the experiment with MDA-MB-435 melanoma; 93.7% with SW-620 colon; 97.7% in the experiment with MCF7 breast (10 µM unless noted); 77.6% in the experiment with HCT-116 colon. Further, the values for the growth in the experiment with HCC-2998 colon and in the experiment on KM12 colon were 41.4% and 97.2%, respectively.
As for `O=C1C=CC(=O)N1c1ccc(O)cc1`, the growth with T-47D breast is 83.3%; in the experiment on BT-549 breast, 103%; in the experiment on MDA-MB-435 melanoma, 107%; with SW-620 colon it was 95.6%; in the experiment with MCF7 breast (10 µM unless noted) it was 102%; with HCT-116 colon, 106%. Besides, the figures for the growth in the experiment on HCC-2998 colon and with KM12 colon were 105% and 109%, respectively.
Turning to `O=C1C=CC(=O)N1C1CCCCCCCCCCC1`, the growth in the experiment on T-47D breast was 56.9%; in the experiment with BT-549 breast, 87.5%; in the experiment with MDA-MB-435 melanoma, 82.6%; with SW-620 colon, -27.4% (active); with MCF7 breast (10 µM unless noted) it was 69.8%; in the experiment on HCT-116 colon, 0.595% (active). In addition, the values for the growth in the experiment with HCC-2998 colon and with KM12 colon were 106% and 104%, respectively.
Consider `Cc1nn(CCO)c(C)c1N=[N+]([O-])c1c(C)nn(CCO)c1C`, for which the growth in the experiment with T-47D breast is -3.43% (active); with BT-549 breast, 50.5%; in the experiment on MDA-MB-435 melanoma it was -25.4% (active); with SW-620 colon it was -61.2% (active); with MCF7 breast (10 µM unless noted), 4.45% (active); in the experiment on HCT-116 colon, -81.9% (active). The growth in the experiment with HCC-2998 colon was 109%; in the experiment with KM12 colon, 81%.
As for `CCOc1ccc(C(CN2CCOCC2)C(C)=O)cc1OC` (centres undefined), the growth in the experiment on T-47D breast was 33.2%; in the experiment on BT-549 breast it was 91.2%; in the experiment with MDA-MB-435 melanoma, 97.6%; in the experiment with SW-620 colon, 60%; with MCF7 breast (10 µM unless noted) it was 13.4%; with HCT-116 colon it was 97.3%. Moreover, the growth with HCC-2998 colon was 115%; with KM12 colon it was 93.3%.
On to `O=C1C=CC(=O)N1c1ccccc1`, for which the growth in the experiment with T-47D breast is 99.8%; with BT-549 breast, 97.1%; with MDA-MB-435 melanoma, 109%; in the experiment on SW-620 colon, 80.9%; in the experiment on MCF7 breast (10 µM unless noted), 106%; with HCT-116 colon, 75.1%. Further, the results for the growth with HCC-2998 colon and in the experiment with KM12 colon were 98.7% and 103%, respectively.
For `Clc1ccc(-n2ncc3c(NCCCN4CCOCC4)ncnc32)cc1`, the growth was 85.3% in the experiment on T-47D breast; 101% with BT-549 breast; 98.9% in the experiment with MDA-MB-435 melanoma; 104% in the experiment with SW-620 colon; 89.9% with MCF7 breast (10 µM unless noted); 94.9% in the experiment on HCT-116 colon. In addition, the growth with HCC-2998 colon was 105%; with KM12 colon it was 103%.
In the case of `Oc1cc(Cl)ccc1Cc1ccc(Cl)cc1O`, the growth in the experiment with T-47D breast was 29.2%; with BT-549 breast it was 33.9%; in the experiment on MDA-MB-435 melanoma it was 46.2%; in the experiment with SW-620 colon, 81.2%; in the experiment with MCF7 breast (10 µM unless noted), 68.3%; in the experiment on HCT-116 colon, 41.7%. In addition, the values for the growth in the experiment with HCC-2998 colon and in the experiment on KM12 colon were 88.1% and 98.7%, respectively.
As to `O=C(c1ccccc1)N(CCCl)C(=O)N(CCCl)C(=O)c1ccccc1`, the growth with T-47D breast is 86%; with BT-549 breast it was 100%; in the experiment on MDA-MB-435 melanoma, 102%; in the experiment on SW-620 colon it was 110%; in the experiment with MCF7 breast (10 µM unless noted), 101%; in the experiment with HCT-116 colon, 90%. The values for the growth with HCC-2998 colon and with KM12 colon were 104% and 102%, respectively.
Consider `COC(=O)c1ccc(=O)c2nc3/c(=C/O)c(O)cc(=O)c3[nH]c12`, for which the growth is 25.6% in the experiment on T-47D breast; 5.85% (active) in the experiment on BT-549 breast; 23.4% in the experiment on MDA-MB-435 melanoma; 29.5% with SW-620 colon; 2.95% (active) in the experiment with MCF7 breast (10 µM unless noted); -19% (active) in the experiment with HCT-116 colon. Besides, the growth with HCC-2998 colon is 24.9%; in the experiment with KM12 colon, 31.1%.
